# In PMC5540273 (PLoS ONE, 2017):
# How the values were obtained:
# Conditions in all cases: concentration: 1 μM, replicates: in singlicate; n = 1
# LCK = tested on: LCK
# LIMK1 = tested on: LIMK1
# LIMK2 = tested on: LIMK2
# LKB1 = tested on: T1, LKB1
# T1 construct: gene STK11
# LOK = tested on: T2, LOK
# T2 construct: gene STK10
# LRRK2 = tested on: LRRK2
# LTK = tested on: LTK
# LYN = tested on: LYN
# LZK = tested on: T3, LZK
# T3 construct: gene MAP3K13
# MAK = tested on: MAK
# MAP3K15 = tested on: MAP3K15
# MAP3K1 = tested on: MAP3K1
# MAP3K2 = tested on: MAP3K2
# MAP3K3 = tested on: MAP3K3
# MAP3K4 = tested on: MAP3K4
# MAP4K2 = tested on: MAP4K2
# MAP4K3 = tested on: MAP4K3
# MAP4K4 = tested on: MAP4K4
# MAP4K5 = tested on: MAP4K5
# MAPKAPK2 = tested on: MAPKAPK2
# 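Note: KINOMEscan kinase panel screen.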
Compound,%Inh (LCK),%Inh (LIMK1),%Inh (LIMK2),%Inh (LKB1),%Inh (LOK),%Inh (LRRK2),%Inh (LTK),%Inh (LYN),%Inh (LZK),%Inh (MAK),%Inh (MAP3K15),%Inh (MAP3K1),%Inh (MAP3K2),%Inh (MAP3K3),%Inh (MAP3K4),%Inh (MAP4K2),%Inh (MAP4K3),%Inh (MAP4K4),%Inh (MAP4K5),%Inh (MAPKAPK2)
c1ccc(Oc2ccc(Nc3ccnc4cc(-c5ccc(CNCCN6CCOCC6)o5)ccc34)cc2)nc1 [GW567145],78%,0%,0%,20%,30%,20%,0%,28%,32%,0%,0%,9%,1%,0%,0%,0%,0%,9%,56%,0%
Cl.Cl.NCC(C(=O)Nc1cc(Br)c(-c2ccnc3[nH]ccc23)s1)c1ccccc1 (stereo not drawn) [GSK1269851],28%,27%,0%,78%,0%,20%,0%,0%,0%,1%,0%,17%,13%,0%,63%,13%,0%,20%,0%,0%
COC(=O)Nc1nc2ccc(Oc3ccc(NC(=O)Nc4cc(C(F)(F)F)ccc4F)cc3)cc2n1C.Cl [GW692089],65%,0%,0%,53%,99.2%,1%,33%,28%,49%,0%,0%,2%,0%,0%,0%,0%,0%,0%,0%,6%
Cc1occc1-c1ncc(OC[C@@H](N)Cc2c[nH]c3ccccc23)cc1-c1ccc2[nH]nc(C)c2c1.O=C(O)C(F)(F)F [GSK682037],98.2%,0%,0%,0%,85%,23%,42%,39%,0%,3%,10%,11%,96.9%,98.6%,22%,99.3%,99.4%,99.2%,99.6%,0%
COc1cccc(-c2ccc3c(NC(=O)C4CC4)n[nH]c3n2)c1 [SB-710903],23%,14%,55%,0%,0%,0%,0%,1%,47%,24%,0%,35%,15%,0%,32%,0%,0%,53%,3%,16%
Cc1ccc(C)c(NC(=O)NC2CCN(c3ccnc(Nc4ccc(F)cc4)n3)C2)c1 (stereo not drawn) [GSK1379720],0%,9%,0%,2%,0%,0%,17%,4%,41%,6%,0%,0%,0%,0%,18%,0%,0%,0%,0%,23%
O=C(Nc1cccc(-c2nn3ccccc3c2-c2ccnc(Nc3cccc(C(F)(F)F)c3)n2)c1)c1c(F)cccc1F [GSK292658],95.2%,0%,5%,0%,80%,1%,3%,72%,0%,25%,26%,11%,0%,2%,6%,6%,0%,1%,15%,21%
O=C(Nc1n[nH]c2nc(-c3ccc(O)cc3)ccc12)C1CC1 [SB-710363],24%,2%,0%,9%,27%,0%,58%,23%,0%,90.7%,32%,10%,13%,30%,0%,41%,0%,53%,0%,0%
CC(=O)Nc1nc2cnc(Nc3cc(NC(=O)c4cccc(C5(C#N)CC5)c4Cl)ccc3C)nc2s1,91.1%,0%,0%,0%,54%,0%,0%,79%,6%,0%,0%,0%,0%,0%,10%,16%,0%,17%,0%,0%
Nc1ncc(-c2ccc3nccc(-c4ccncc4)c3c2)cc1S(=O)(=O)N1CCOCC1 [GSK1627798],20%,0%,0%,0%,0%,0%,0%,0%,0%,22%,0%,7%,19%,0%,9%,0%,0%,0%,3%,14%
C[C@@H](Oc1cc(-n2cnc3cc(-c4ccnc(NCCS(C)(=O)=O)c4)ccc32)sc1C(N)=O)c1ccccc1Cl [GSK907232],67%,0%,4%,0%,99.1%,44%,0%,0%,0%,0%,6%,92%,10%,0%,35%,20%,85%,21%,96.3%,0%
CCn1c(-c2nonc2N)nc2c(C#CC(C)(C)O)nc(OC[C@H](N)c3ccccc3)cc21 [GSK943949],1%,11%,6%,31%,1%,14%,0%,1%,0%,0%,0%,0%,57%,55%,1%,19%,11%,8%,40%,0%
CC(=O)N1CCN(c2ccc(Nc3nccc(-c4sc(C(C)C)nc4-c4cccc(NS(=O)(=O)c5cccc(Cl)c5)c4)n3)cn2)CC1 [GSK1660437],98.6%,98.4%,100%,0%,96.8%,24%,23%,74%,29%,35%,16%,12%,0%,7%,0%,8%,10%,13%,54%,19%
Cl.Cl.NCC(NCc1ccc(-c2ccnc3[nH]ccc23)s1)c1ccccc1 (stereo not drawn) [GSK1321565],16%,0%,20%,82%,29%,10%,31%,0%,40%,0%,0%,0%,63%,29%,0%,64%,2%,0%,0%,0%
COC(=O)Nc1nc2cc(Oc3ccc(NC(=O)Nc4cc(C(F)(F)F)ccc4F)cn3)ccc2[nH]1.Cl.Cl [GW681170],92.9%,0%,0%,11%,99.8%,22%,47%,36%,21%,0%,0%,11%,0%,0%,9%,0%,3%,3%,0%,0%
COc1cccc(C2=C(Nc3ccc(Cl)c(C(=O)O)c3)C(=O)NC2=O)c1 [SB-390769],15%,13%,0%,0%,0%,0%,0%,8%,30%,100%,24%,13%,100%,0%,29%,100%,0%,100%,100%,26%
Clc1ccc(-c2nn3ncccc3c2-c2ccnc(Nc3ccc4c(c3)OCCO4)n2)cc1 [GW829116],83%,0%,0%,0%,71%,0%,19%,27%,0%,0%,0%,0%,7%,2%,0%,0%,0%,12%,0%,0%
CCS(=O)(=O)c1ccc(OC)c(Nc2nccc(-c3c(-c4cccc(NC(=O)c5c(F)cccc5F)c4)nn4ncccc34)n2)c1 [GSK326180],56%,23%,3%,0%,92.1%,0%,19%,30%,0%,15%,0%,10%,6%,0%,7%,0%,22%,3%,0%,34%
